Assay outcomes as filed in PubChem.
Rows were chosen to be rich in hits. Some 21% of all compounds tested hit in one or more screens of this group.
Pf growth 48h: P. falciparum growth inhibition at 48 hours (one generation) | P. falciparum luciferase growth in erythrocytes, 48 h | Potency, µM (titrated, usually from 28.7 µM), inactives show at the highest dose activity change, negative = inhibition, usual class: inhibitors | 5.9% of 310,000 active | AID 504832; further: potency means the concentration at half of the fitted maximal effect; on the % scale 0 is the no-effect control and ±100 the full control effect
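Luminescence readout; reporter = integrated firefly luciferase in P. falciparum. RBC culture at 2% hematocrit, 0.1% parasitemia final, 37 C/5% CO2; decreased signal taken as growth inhibition.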
HCMV antiviral: inhibitors of human cytomegalovirus | HFF cells, HCMV-luciferase reporter, 72 h; hits give low values | activity change, negative = inhibition, % at 57.5 µM | 4.5% of 410,000 active; in the data active means activity change below about -60%; inconclusive means no clear call, values can overlap the other calls; inactive means above about -39%; further: on the % scale 0 is the no-effect control and ±100 the full control effect
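After 16 h attachment at 37C, HFF cells received test compound and HCMV-luciferase (1 PFU/cell); reporter luminescence read 72 h later, data normalized against buffer-only and known inhibitor Salinomycin.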
Shiga toxin inh: Shiga toxin inhibition | Vero cells, Shiga toxin protein synthesis inhibition reporter | inhibition, % at 38.7 µM | 9.2% of 290,000 active | AID 2315; in the data active means inhibition mostly above about 28%, no sharp cut-off; inactive means mostly below about 43%; further: 0% is about no effect
HCV inh: HCV inhibition; Huh7.5.1 HCVcc-Cre infection, luciferase reporter, 44 h; Potency, µM (top dose mostly 41.8 µM), inactives show at the top dose activity change, negative = inhibition, most hits filed as inhibitors; 3.4% of 340,000 active; AID 651820; further: potency means the concentration at half of the fitted maximal effect; on the % scale 0 is the no-effect control and ±100 the full control effect
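After 44 h co-culture of compound, cells and HCVcc-Cre (~0.5 moi), substrate is added for 15 min at room temperature and luciferase measured over 15 sec. Cells were seeded at 1,000/well and pre-cultured 4 h.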
Cycloheximide cs: counter-screen for Shiga toxin inhibitors: cycloheximide protein synthesis inhibition; 12% of 300,000 active; max response, %; cell reporter, cycloheximide protein synthesis inhibition counterscreen; in the data active means max response mostly above about 13%, no sharp cut-off; inactive means mostly below about 14%; further: read at 38.3 µM for the half of the compounds with a filed dose; 0% is about no effect
Pf growth 96h: inhibits malaria parasite growth, 96 h; 6.9% of 320,000 active; Potency, µM (highest dose often 28.7 µM), for inactives: at the top dose activity change, negative = inhibition, usual class: inhibitors; P. falciparum luciferase reporter growth, 96 h; further: potency means the concentration at half of the fitted maximal effect; on the % scale 0 is the no-effect control and ±100 the full control effect
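Readout is luminescence from an integrated firefly luciferase in P. falciparum. Red cells, 2% hematocrit and 0.05% parasitemia final, were cultured with compound through two parasite generations (96 hours) at 37 C, 5% CO2.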
The depositor's hits bear a star; i = inactive; u = inconclusive; x = no result shown; ! = not confirmed by another sample; [ ] = remark or other dose. Unless noted, the call rests on the fitted dose curve; in most records, active means well fitted inhibition curve with a large enough effect; inconclusive means small, poorly fitted or top-dose-only effect, or another doubt; inactive means no such curve, though single readings can be large or run the other way.

SMILES	Pf growth 48h	HCMV antiviral	Shiga toxin inh	HCV inh	Cycloheximide cs	Pf growth 96h
CCOC(=O)C1(Cc2cccc(OC)c2)CCCN(C(=O)c2ccccc2C)C1 (centres undefined)	12.1%	105.0	115.5*	-8.3%	59.5*	-28.2%
CCCNc1nc(Cl)nc(Nc2ccc(Cl)cc2)n1	27.9%	5.6	8.1	-25.9%	15.4*	0.0%
CCc1ccccc1NC(=O)c1cc(S(=O)(=O)N2CCCc3ccccc32)ccc1F	x	-32.3	x	x	x	x
CCN(CC)CCNC(=O)/C(=C\c1cccn1C)NC(=O)c1cccs1	9.4%	-13.2	-9.8	-14.9%	-2.0	1.85µM*
COC(=O)c1cc2oc3ccccc3c2n1Cc1ccc(Cl)cc1	x	72.1	x	x	x	x
O=C(Nc1cn(-c2ccccc2)nc1-c1cccs1)c1ccco1	25.3%	-5.8	91.8*	u	18.3*	43.4%
CN(C)c1ccc(/C=N/NC(=O)CCC(=O)NCc2ccccc2)cc1	6.5%	-6.6	1.3	16.6%	-1.5	-1.1%
COC(=O)c1c(C)nc2c(c(SC)nn2-c2ccccc2)c1N	u	-19.1	5.6	11.2µM*	7.9	x
CCN(CC)c1ccc(NC(=O)Nc2ccccc2C(F)(F)F)cc1	u	-1.6	42.0*	u	23.9	33.0%
Cc1cc(OCC(=O)OCC(=O)N2CCCCC2)ccc1Cl	x	11.9	x	x	x	x
CC1CCN(S(=O)(=O)c2ccc(C(=O)Nc3nnc(-c4ccco4)o3)cc2)CC1	u	-2.9	-13.9	u	-3.1	14.7µM*
Cc1cccc(Nc2nc(N)c([N+](=O)[O-])c(N3CC(C)CC(C)C3)n2)c1 (centres undefined)	13.1µM*	-62.8*	-2.3	6.31µM*	-3.8	u
O=C(/C=C/c1cccs1)N1CCN(c2ccccc2F)CC1	-1.3%	22.3	63.4*	-9.8%	14.9*	-6.1%
CC(=O)Nc1ccc(C=NNc2ccc([N+](=O)[O-])cn2)cc1	x	-1.5	x	-12.2%	x	x
O=C(NC1CCCCC1)c1cccc2c1C(=O)c1ccc(N3CCC(Cc4ccccc4)CC3)cc1S2(=O)=O	x	-9.1	x	-18.5%	x	x
O=C(CCl)Nc1c[nH]c(=O)[nH]c1=O	1.65µM*	-64.1*	-1.1	u	5.8	8.4%
C[N+](C)(C)CCOC(=O)CCC(=O)OCC[N+](C)(C)C	5.0%	-76.7*!	x	-14.7%	x	6.9%
CC1(C(=O)Nc2ccc3c(c2)OCO3)Cc2c(-c3ccccc3)ccnc2O1 (centres undefined)	x	-11.8	x	x	x	x
CN1CCN(NC(=O)Nc2cc(Cl)cc(Cl)c2)CC1	-10.4%	-33.0	-3.7	-27.4%	-0.9	43.8%
CC(Oc1ccc(Br)cc1)c1nc2c3ccccc3nc(=S)n2[nH]1 (centres undefined)	1.47µM*	-29.0	-6.8	-2.3%	17.8	u
CC(C)(C)C(=O)Nc1cc(-c2cccc(Br)c2)nn1-c1ccccc1	x	-19.5	x	x	x	x
CCN(CC)CCCn1c2c(c(SCC(=O)Nc3cc(C)cc(C)c3)nc1=O)CCC2	x	1.0	x	x	x	x
CC1(C(=O)NS(=O)(=O)c2cccs2)CCN1C(=O)C1CC1 (centres undefined)	x	-33.0	x	x	x	x
O=C(/C=C/N1CCOCC1)c1cc2ccccc2o1	91.0%	115.3	70.7*	18.6%	26.9*	48.3%
CC(C)c1ccc(N2CC(C)(C)C2=O)cc1	55.5%	11.8	74.2*	7.5%	28.9*	4.9%
SMILES	Pf growth 48h	HCMV antiviral	Shiga toxin inh	HCV inh	Cycloheximide cs	Pf growth 96h
CC(NC(=S)Nc1ccccc1OC(F)F)C(C)(C)C (centres undefined)	-3.4%	-65.2*	8.2	4.0%	4.2	-19.2%
O=C(O)c1cc[c]([Hg][Cl])cc1	5.86µM*	x	x	u	x	5.22µM*
Cc1cc(OCc2cc(C(=O)N3CCC(Oc4cccnc4)CC3)no2)cc(C)c1Cl	-14.6%	-2.6	18.9	u	11.2	36.5%
CC(C)(C)[Si](C)(C)OCc1ccc(-c2c3c(cc4ccc(Cl)cc24)CCC3=O)cc1	x	0.6	x	x	x	x
O=C(c1cc(Sc2cccc(Cl)c2)nc2ccccc12)N1CCN(c2ccccn2)CC1	u	u	9.1	10µM*	-0.4	u
Cc1ccc(-c2cc(-c3cccc(F)c3)n[nH]2)c(O)c1	u	47.4	75.6*	u	31.1*	x
O=C(Nc1ccc2c(c1)CCC2)Nc1ccc2c(c1)OCO2	327.9%	-23.8	133.9*	-16.8%	47.3*	-6.8%
COc1ccc(N2CCN(C(=O)CC3NC4CCCCC4NC3=O)CC2)cc1 (centres undefined)	2.4%	u	-7.2	-0.9%	-1.4	11.7µM*
COc1ccc(OCC(=O)N2CCN(c3nnc(-c4ccc(C)cc4)c4ccccc34)CC2)cc1	u	-28.8	22.7	8.91µM*	-2.3	u
CSc1ccccc1NC(=O)c1ccc(N2CC3CC(C2)c2cccc(=O)n2C3)c(NC(=O)c2ccncc2)c1 (centres undefined)	9.28µM*	-33.1	-3.2	8.3%	-9.0	u
Cc1cc(OCC(=O)N2CCCCCC2)ccc1[N+](=O)[O-]	120.6%	41.7	17.3	-2.7%	42.5*	52.8%
COc1ccc(N2CCN(c3ccc(N)cc3C#N)CC2)cc1	-24.7%	-17.1	-5.6	-7.0%	0.6	-26.5%
O=C1NC2=C(C(=O)CCC2)C(c2cccc([N+](=O)[O-])c2)N1 (centres undefined)	-6.0%	20.9	-6.6	16.2%	-3.4	u
Cn1cc(S(=O)(=O)N2CCCCCC2)cc1C(=O)Nc1ccc(Cl)c(C(F)(F)F)c1	x	-16.8	x	x	x	x
Cc1cc2nc(-c3cccc(NC(=O)COc4ccc(Cl)c(C)c4)c3)oc2cc1C	x	95.9	x	x	x	x
Nc1ccc(Oc2ccc3c(c2)OCO3)cc1	34.2%	119.5	14.8	1.9%	12.5	u
CCOc1ccccc1C(=O)N[C@H](C(=O)OCc1csc(CC(=O)Nc2ccc(C)cc2)n1)C(C)C	x	20.9	x	11.2µM*	x	x
Cc1nc2ccc(NC(=O)CCS(=O)(=O)c3ccccc3)cc2s1	u	-1.7	94.3*	-9.0%	47.0*	u
CCOc1ccccc1-n1c(SCC(N)=O)nnc1-c1cccnc1	-6.1%	-12.2	-4.0	13.4%	1.0	11.7µM*
CC(C)(C)C(=O)Nc1nnc(COc2ccc(Cl)cc2)s1	1.3%	-27.2	38.5*	u	25.1*	37.8%
Cc1cc(C(=O)CN2C(=O)C(=O)N(Cc3ccco3)C2=O)c(C)n1CCc1ccccc1	-12.7%	-3.9	x	u	x	-2.5%
CN1CCN(C(=O)C(=O)Nc2c3c(nn2-c2cccc(Cl)c2)CSC3)CC1	x	8.3	x	x	x	x
COc1cc(C)cc2oc(=O)c(CC(=O)N3CCN(C(=O)C4COc5ccccc5O4)CC3)c(C)c12 (centres undefined)	u	-38.5	1.6	10µM*	-9.7	0.8%
